{
  "source": "the supplement of paper PMC8728848",
  "test_in_all_cases": "glycan array binding signal (z-score within array); higher = stronger binding",
  "conditions_in_all_cases": "glycan notation: IUPAC condensed, linker removed",
  "key": {"[1]": {"target": "Fuc(a1-2)Gal(b1-3)GalNAc(a1-3)[Fuc(a1-2)]Gal(b1-4)Glc", "how_it_was_run": "(§1)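 Negative Z-scores can be read as non-binding. The Z-score is calculated within each array and then averaged across arrays of one protein sequence at different concentrations or buffers and across linkers. Arrays, 3228 in all, were curated from the Consortium for Functional Glycomics database and kept only where the protein sequence was available.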"}, "[2]": {"target": "Fuc(a1-2)Gal(b1-3)GlcNAc(b1-3)GalNAc", "how_it_was_run": "as §1"}, "[3]": {"target": "Fuc(a1-2)Gal(b1-3)[Fuc(a1-4)]GlcNAc(b1-2)Man(a1-3)[Fuc(a1-2)Gal(b1-3)[Fuc(a1-4)]GlcNAc(b1-2)Man(a1-3)]Man(b1-4)GlcNAc(b1-4)GlcNAc", "how_it_was_run": "as §1"}, "[4]": {"target": "Fuc(a1-2)Gal6S(b1-3)GlcNAc6S", "how_it_was_run": "as §1"}, "[5]": {"target": "Fuc(a1-2)[Gal(a1-3)]Gal(b1-4)Glc", "how_it_was_run": "as §1"}, "[6]": {"target": "Fuc(a1-2)[Gal(a1-3)]Gal(b1-4)GlcNAc(b1-2)Man(a1-3)[Fuc(a1-2)[Gal(a1-3)]Gal(b1-4)GlcNAc(b1-2)Man(a1-6)]Man(b1-4)GlcNAc(b1-4)[Fuc(a1-6)]GlcNAc", "how_it_was_run": "as §1"}, "[7]": {"target": "Fuc(a1-2)[Gal(a1-3)]Gal(b1-4)GlcNAc(b1-3)[Fuc(a1-2)[Gal(a1-3)]Gal(b1-4)GlcNAc(b1-6)]GalNAc", "how_it_was_run": "as §1"}, "[8]": {"target": "Fuc(a1-2)[Gal(a1-3)]Gal(b1-4)[Fuc(a1-3)]GlcNAc(b1-3)GalNAc", "how_it_was_run": "as §1"}, "[9]": {"target": "Fuc(a1-2)[GalNAc(a1-3)]Gal(b1-3)GalNAc(a1-3)[Fuc(a1-2)]Gal(b1-4)GlcNAc", "how_it_was_run": "as §1"}, "[10]": {"target": "Fuc(a1-2)[GalNAc(a1-3)]Gal(b1-3)GlcNAc(b1-2)Man(a1-3)[Fuc(a1-2)[GalNAc(a1-3)]Gal(b1-3)GlcNAc(b1-2)Man(a1-6)]Man(b1-4)GlcNAc(b1-4)GlcNAc", "how_it_was_run": "as §1"}, "[11]": {"target": "Fuc(a1-2)[GalNAc(a1-3)]Gal(b1-4)[Fuc(a1-3)]GlcNAc(b1-3)GalNAc", "how_it_was_run": "as §1"}, "[12]": {"target": "Fuc(a1-3)[Gal(b1-4)]Glc6S", "how_it_was_run": "as §1"}, "[13]": {"target": "Fuc(a1-3)[Gal3S(b1-4)]Glc", "how_it_was_run": "as §1"}, "Fuc(b1-3)GlcNAc": {"target": "Fuc(b1-3)GlcNAc", "how_it_was_run": "as §1"}, "[14]": {"target": "Gal(a1-4)Gal(b1-4)GlcNAc(b1-3)Gal(b1-4)Glc", "how_it_was_run": "as §1"}, "[15]": {"target": "Gal(b1-3)GlcNAc(b1-2)Man(a1-3)[Gal(b1-3)GlcNAc(b1-2)Man(a1-6)]Man(b1-4)GlcNAc(b1-4)GlcNAc", "how_it_was_run": "as §1"}, "[16]": {"target": "Gal(b1-3)[Fuc(a1-4)]GlcNAc(b1-2)Man", "how_it_was_run": "as §1"}, "[17]": {"target": "Gal(b1-4)GlcNAc(b1-2)Man(a1-3)[Gal(b1-4)GlcNAc(b1-2)Man(a1-6)][GlcNAc(b1-4)]Man(b1-4)GlcNAc(b1-4)[Fuc(a1-6)]GlcNAc", "how_it_was_run": "as §1"}, "[18]": {"target": "Gal3S(b1-4)[Fuc(a1-3)]GlcNAc6S", "how_it_was_run": "as §1"}, "Gal3S6S(b1-4)GlcNAc": {"target": "Gal3S6S(b1-4)GlcNAc", "how_it_was_run": "as §1"}, "Gal3S6S(b1-4)GlcNAc6S": {"target": "Gal3S6S(b1-4)GlcNAc6S", "how_it_was_run": "as §1"}, "Gal4S(b1-4)GlcNAc": {"target": "Gal4S(b1-4)GlcNAc", "how_it_was_run": "as §1"}, "Gal6S(b1-4)GlcNAc6S": {"target": "Gal6S(b1-4)GlcNAc6S", "how_it_was_run": "as §1"}, "GalNAc(a1-3)Gal": {"target": "GalNAc(a1-3)Gal", "how_it_was_run": "as §1"}, "[19]": {"target": "GalNAc(b1-4)GlcNAc(b1-3)GalNAc(b1-4)GlcNAc", "how_it_was_run": "as §1"}, "GalNAc4S6S(b1-4)GlcNAc": {"target": "GalNAc4S6S(b1-4)GlcNAc", "how_it_was_run": "as §1"}, "[20]": {"target": "GlcNAc(b1-2)Gal(b1-3)GalNAc", "how_it_was_run": "as §1"}, "GlcNAc(b1-3)Fuc": {"target": "GlcNAc(b1-3)Fuc", "how_it_was_run": "as §1"}, "[21]": {"target": "GlcNAc(b1-3)Gal(b1-4)GlcNAc(b1-2)Man(a1-3)[GlcNAc(b1-3)Gal(b1-4)GlcNAc(b1-2)Man(a1-6)]Man(b1-4)GlcNAc(b1-4)GlcNAc", "how_it_was_run": "as §1"}, "[22]": {"target": "GlcNAc(b1-3)Gal(b1-4)GlcNAc(b1-3)Gal(b1-4)GlcNAc(b1-2)[GlcNAc(b1-3)Gal(b1-4)GlcNAc(b1-3)Gal(b1-4)GlcNAc(b1-6)]Man(a1-6)[GlcNAc(b1-3)Gal(b1-4)GlcNAc(b1-3)Gal(b1-4)GlcNAc(b1-2)Man(a1-3)]Man(b1-4)GlcNAc(b1-4)[Fuc(a1-6)]GlcNAc", "how_it_was_run": "as §1"}},
  "note": "The sample as a whole holds a higher share of the strongest signals than the screen did.",
  "data": [
    {"binder": "Wzz (Escherichia coli) (protein) MRTWKFPSVRVMMRVENNNVSGQNHDPEQIDLIDLLVQLWRGKMTIIISVIVAIVLAIGYLAVAKEKWTSTAIITQPDVGQIAGYNNAMNVIYGQAAPKVSDLQETLIGRFSSAFSALAETLDNQEEPEKLTIEPSVKNQQLPLTVSYVGQTAEGAQMKLAQYIQQVDDKVNQELEKDLKDNIALGRKNLQDSLRTQEVVAQEQKDLRIRQIQEALQYANQAQVTKPQIQQTGEDITQDTLFLLGSEALESMIKHEATRPLVFSSNYYQTRQNLLDIDNLDVDKLDIHAYLYVMKPTLPIRRDSPKKAITLILAVLLGGMVGAGIVLGRNALRNYNAK", "values": [
      {"measurement": "glycan array binding signal (z-score)", "setting": "[1]", "result": 0.119},
      {"measurement": "glycan array binding signal (z-score)", "setting": "[2]", "result": -0.55},
      {"measurement": "glycan array binding signal (z-score)", "setting": "[3]", "result": 0.002},
      {"measurement": "glycan array binding signal (z-score)", "setting": "[4]", "result": 2.91},
      {"measurement": "glycan array binding signal (z-score)", "setting": "[5]", "result": 0.055},
      {"measurement": "glycan array binding signal (z-score)", "setting": "[6]", "result": -0.233},
      {"measurement": "glycan array binding signal (z-score)", "setting": "[7]", "result": 0.857},
      {"measurement": "glycan array binding signal (z-score)", "setting": "[8]", "result": 1.59},
      {"measurement": "glycan array binding signal (z-score)", "setting": "[9]", "result": 1.11},
      {"measurement": "glycan array binding signal (z-score)", "setting": "[10]", "result": -0.965},
      {"measurement": "glycan array binding signal (z-score)", "setting": "[11]", "result": 0.633},
      {"measurement": "glycan array binding signal (z-score)", "setting": "[12]", "result": 1.46},
      {"measurement": "glycan array binding signal (z-score)", "setting": "[13]", "result": -0.538},
      {"measurement": "glycan array binding signal (z-score)", "setting": "Fuc(b1-3)GlcNAc", "result": 0.034},
      {"measurement": "glycan array binding signal (z-score)", "setting": "[14]", "result": 0.032},
      {"measurement": "glycan array binding signal (z-score)", "setting": "[15]", "result": 1.41},
      {"measurement": "glycan array binding signal (z-score)", "setting": "[16]", "result": 2.68},
      {"measurement": "glycan array binding signal (z-score)", "setting": "[17]", "result": -0.511},
      {"measurement": "glycan array binding signal (z-score)", "setting": "[18]", "result": 2.08},
      {"measurement": "glycan array binding signal (z-score)", "setting": "Gal3S6S(b1-4)GlcNAc", "result": 0.861},
      {"measurement": "glycan array binding signal (z-score)", "setting": "Gal3S6S(b1-4)GlcNAc6S", "result": 16.9},
      {"measurement": "glycan array binding signal (z-score)", "setting": "Gal4S(b1-4)GlcNAc", "result": -0.728},
      {"measurement": "glycan array binding signal (z-score)", "setting": "Gal6S(b1-4)GlcNAc6S", "result": 4.99},
      {"measurement": "glycan array binding signal (z-score)", "setting": "GalNAc(a1-3)Gal", "result": -0.563},
      {"measurement": "glycan array binding signal (z-score)", "setting": "[19]", "result": -0.667},
      {"measurement": "glycan array binding signal (z-score)", "setting": "GalNAc4S6S(b1-4)GlcNAc", "result": 5.1},
      {"measurement": "glycan array binding signal (z-score)", "setting": "[20]", "result": -0.1},
      {"measurement": "glycan array binding signal (z-score)", "setting": "GlcNAc(b1-3)Fuc", "result": 0.1},
      {"measurement": "glycan array binding signal (z-score)", "setting": "[21]", "result": -0.684},
      {"measurement": "glycan array binding signal (z-score)", "setting": "[22]", "result": -0.222}
    ]}
  ]
}
